# Source: PubChem BioAssay (Tox21)
# Unmarked numbers belong to inactive results. Inconclusive results are not listed. Where a call stands in place of a potency, no number is given. The source made the active and inactive calls. Unless noted, the call rests on the fitted dose curve; in most records, active means well fitted curve in the direction sought with a large enough effect in the repeat runs; inconclusive means weak or mixed curves; inactive means no such curve, though single readings can be large; an effect the other way counts as inactive or inconclusive.
# Experiments:
# [1] = qHTS assay to identify small molecule antagonists of the constitutive androstane receptor (CAR) signaling pathway - cell viability counter screen (AID 1224837); further: nearly all actives have a fitted effect of over 45% in size; further: potency means the concentration at half of the fitted maximal effect
# Outline: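 Cells are seeded, rested 4 hr at 37 C/5% CO2, dosed with compound (15-point series) and 50 nM CITCO, incubated a further 23 hr, and then CellTiter-Fluor reagent is added before fluorescence is read. The line is HepG2 with stable hCAR and CYP2B6-2.2kb.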
# [2] = target: Nuclear receptor subfamily 1 group I member 3 (Homo sapiens) (UniProt Q14994); assay: qHTS assay to identify small molecule antagonists of the constitutive androstane receptor (CAR) signaling pathway (AID 1224838);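 further: HepG2 cells stably expressing hCAR with CYP2B6 luciferase reporter stimulated by CITCO; nearly all actives have a fitted effect of over 40% in size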
# Chain of Nuclear receptor subfamily 1 group I member 3 (Homo sapiens) (Q14994 whole entry, looked up): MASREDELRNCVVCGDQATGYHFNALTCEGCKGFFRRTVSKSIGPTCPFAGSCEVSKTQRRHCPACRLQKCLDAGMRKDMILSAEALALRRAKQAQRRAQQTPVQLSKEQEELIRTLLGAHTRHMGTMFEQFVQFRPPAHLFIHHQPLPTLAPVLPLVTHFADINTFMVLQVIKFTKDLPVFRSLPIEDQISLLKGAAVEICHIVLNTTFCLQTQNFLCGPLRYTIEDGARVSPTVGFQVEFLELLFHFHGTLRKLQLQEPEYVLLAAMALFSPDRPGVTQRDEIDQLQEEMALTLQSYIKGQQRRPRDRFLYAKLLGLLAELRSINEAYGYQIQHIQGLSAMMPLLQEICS
# Outline: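 Luminescence from a CYP2B6-2.2kb promoter reporter in hCAR-expressing HepG2 cells reflects CAR signaling. Cells received compounds at 15 concentrations and 50 nM CITCO (final), then incubated 24 h at 37 C/5% CO2.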
# [3] = target: Nuclear receptor subfamily 1 group I member 3 (Homo sapiens) (UniProt Q14994); assay: qHTS assay to identify small molecule agonists of the constitutive androstane receptor (CAR) signaling pathway (AID 1224839); further: nearly all actives have a fitted effect of over 15% in size; further: potency means the concentration at half of the fitted maximal effect
# Outline: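 A 15-concentration quantitative screen uses HepG2 cells co-transfected stably with human CAR and CYP2B6-2.2kb reporter. Treatment lasts 24 h with 0.75 uM PK11195 final present; ONE-Glo luminescence is the signal.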
# [4] = qHTS assay to identify small molecule antagonists of the estrogen related receptor signaling pathway with the pleiotropic PPARgamma coactivator (PGC) from Tox21 10K library - cell viability counter screen (AID 1224840; active means well fitted cell-killing curve with a large enough effect in the repeat runs, not every such curve was filed as active; further: nearly all actives have a fitted effect of over 40% in size; further: potency means the concentration at half of the fitted maximal effect)
# Outline: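 Cell viability is measured by CellTiter-Fluor fluorescence in PGC/ERR cells that receive compounds after a 6-hour attachment period and are then incubated 17.5 hours at 37 C.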
# [5] = target: Thyrotropin receptor (Homo sapiens) (UniProt P16473); assay: qHTS assay to identify small molecule agonists of the thyroid stimulating hormone receptor (TSHR) signaling pathway (AID 1224843; calls by dose curve; further: nearly all actives have a fitted effect of over 45% in size)
# Chain of Thyrotropin receptor (Homo sapiens) (P16473 whole entry, looked up): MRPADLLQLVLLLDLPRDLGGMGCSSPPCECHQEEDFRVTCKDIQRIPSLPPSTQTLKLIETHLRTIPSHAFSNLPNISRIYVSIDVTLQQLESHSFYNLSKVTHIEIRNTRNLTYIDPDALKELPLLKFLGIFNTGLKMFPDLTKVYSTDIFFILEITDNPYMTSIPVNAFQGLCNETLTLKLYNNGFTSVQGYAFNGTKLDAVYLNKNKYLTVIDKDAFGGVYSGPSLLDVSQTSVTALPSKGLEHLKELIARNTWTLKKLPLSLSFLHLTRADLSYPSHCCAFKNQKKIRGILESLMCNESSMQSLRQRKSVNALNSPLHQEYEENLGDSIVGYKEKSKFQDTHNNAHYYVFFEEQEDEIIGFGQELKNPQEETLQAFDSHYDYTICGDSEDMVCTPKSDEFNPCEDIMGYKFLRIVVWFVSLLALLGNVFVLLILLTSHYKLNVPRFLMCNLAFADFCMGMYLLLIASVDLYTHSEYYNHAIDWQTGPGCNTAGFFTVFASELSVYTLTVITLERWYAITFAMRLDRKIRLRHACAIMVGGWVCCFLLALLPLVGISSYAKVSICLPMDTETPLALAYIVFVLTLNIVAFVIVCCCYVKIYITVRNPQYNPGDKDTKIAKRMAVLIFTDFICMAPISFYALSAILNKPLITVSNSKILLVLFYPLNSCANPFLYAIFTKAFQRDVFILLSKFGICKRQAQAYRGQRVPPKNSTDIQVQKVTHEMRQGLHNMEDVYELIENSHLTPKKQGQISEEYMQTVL
# Outline: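 A cell-based cAMP HTRF format was run in TSHR-transfected HEK293 cells, 800 per well. Treatment: 30 min, room temperature. Detection: 1 h with labelled cAMP and anti-cAMP cryptate. Concentration-response over 15 points, three replicates.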
# [6] = qHTS assay to identify small molecule agonists of the hypoxia (HIF-1) signaling pathway - cell viability counter screen (AID 1224844; calls by dose curve; further: nearly all actives have a fitted effect of over 50% in size; further: potency means the concentration at half of the fitted maximal effect)
# Outline: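 Viability counter screen: HRE-bla ME-180 cells plated 5 hrs before compound addition, treated 17 hrs at 37C and 5% CO2, then CellTiter-Glo added after the FRET reporter read; luminescence after 30 min.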
# [7] = qHTS assay to identify small molecule agonists of the hypoxia (HIF-1) signaling pathway (AID 1224846; active means well fitted activation curve with a large enough effect in the signal ratio in the repeat runs, not every such curve was filed as active; the % refers to the signal ratio)
# Outline: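 Agonist mode reporter screen. ME-180 cells stably expressing bla under HRE control received test compounds in DMSO for 17 hrs (37C, 5% CO2), and beta-lactamase activity was then detected with the CCF4-AM FRET substrate.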
# [8] = qHTS assay to identify small molecule agonists of H2AX - cell viability counter screen (AID 1224847; calls by dose curve; further: nearly all actives have a fitted effect of over 30% in size; further: potency means the concentration at half of the fitted maximal effect)
# Outline: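 We seed wild-type CHO-K1 cells overnight, treat them for 3 hr at 37C with compounds in 15-concentration series, and quantify remaining viability by CellTiter-Glo luminescence.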
# [9] = qHTS RealTime-Glo MT Cell Viability Assay in HepG2 cells - 24 hour (AID 1224867); further: nearly all actives have a fitted effect of over 50% in size
# Outline: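 Cells + NanoLuc/prosubstrate dispensed (600 cells/well) → 5 h at 37 C/5% CO2 → compounds in DMSO transferred → 40 h incubation at 37 C, luminescence read at 0, 8, 16, 24, 32, 40 h.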
# [10] = A CellTox Green Cytotoxicity Assay to monitor cytotoxicity in HEK293 cells - 0 hour (AID 1224869); further: nearly all actives have a fitted effect of over 50% in size
# Outline: (§1)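 Dead-cell fluorescence measured kinetically: asymmetric cyanine dye, HEK293, 600 cells/well, 5 h settle, 23 nL cpd/DMSO, 37 C, reads 0–40 h every 8 h.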
# [11] = qHTS RealTime-Glo MT Cell Viability Assay in HepG2 cells - 40 hour (AID 1224870); further: nearly all actives have a fitted effect of over 50% in size
# Outline: (§2)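 Real-time viability: cells seeded at 600 per well together with NanoLuc and cell-permeant prosubstrate, compounds added after 5 h incubation. Luminescence tracked at 0, 8, 16, 24, 32 and 40 h of exposure.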
# [12] = A CellTox Green Cytotoxicity Assay to monitor cytotoxicity in HEK293 cells - 40 hour (AID 1224871); further: nearly all actives have a fitted effect of over 45% in size; further: potency means the concentration at half of the fitted maximal effect
# Outline: as §1
# [13] = qHTS RealTime-Glo MT Cell Viability Assay in HEK293 cells - 16 hour (AID 1224872); further: nearly all actives have a fitted effect of over 50% in size; further: potency means the concentration at half of the fitted maximal effect
# Outline: (§3)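 Tox21 10K qHTS, HEK293, 600 cells/well, RealTime-Glo reagent co-dispensed with cells; 5 h preincubation, compound by pintool, 37 C, luminescence at 0–40 h.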
# [14] = qHTS RealTime-Glo MT Cell Viability Assay in HepG2 cells - 8 hour (AID 1224873); further: nearly all actives have a fitted effect of over 55% in size
# Outline: as §2
# [15] = qHTS assay to identify small molecule agonists of H2AX (AID 1224845; active means well fitted activation curve with a large enough effect in the signal ratio in the repeat runs, not every such curve was filed as active; the % refers to the signal ratio)
# Outline: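 Phospho-H2AX Ser139 measured by HTRF (ex 320 nm; em 665 and 620 nm) after 24 hr antibody incubation. Compounds, 15 concentrations, 0.76% DMSO, were applied to CHO-K1 cells for 3hr at 37C before lysis.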
# [16] = qHTS RealTime-Glo MT Cell Viability Assay in HEK293 cells - 32 hour (AID 1224868); further: nearly all actives have a fitted effect of over 50% in size; further: potency means the concentration at half of the fitted maximal effect
# Outline: as §3
# [17] = qHTS assay to identify small molecule antagonists of the estrogen related receptor signaling pathway with the pleiotropic PPARgamma coactivator (PGC) from Tox21 10K library (AID 1224841; call rule not given here)
# Outline: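 Cells stably carrying the PGC/ERR reporter, seeded at 2,000 per well, received pin-transferred compounds 6 h post-plating. Exposure lasted 18 h at 37 C. Signal: One-Glo luminescence.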
# [18] = qHTS assay to identify small molecule antagonists of the estrogen related receptor (ERR) signaling pathway from Tox21 library (AID 1224848); further: nearly all actives have a fitted effect of over 50% in size
# Outline: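 ERR cell line, 2,000 cells/well. 6 h settle, then compound (DMSO) added; 18 h at 37 C; ONE-Glo luminescence after 30 min RT.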
# [19] = qHTS assay to identify small molecule agonists of the estrogen related receptor (ERR) signaling pathway from Tox21 library (AID 1224849; calls by dose curve; further: nearly all actives have a fitted effect of over 15% in size); settings: ERR reporter cell line, ONE-Glo luciferase, 18 h; at 92.4 µM (top of the series) unless noted
# Outline: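 Quantitative HTS in agonist format: NTP ERR cell line, compounds transferred in DMSO after 6 h plating, 18 h incubation at 37 C, ONE-Glo luminescence endpoint.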
# [20] = qHTS assay to identify small molecule agonists of the estrogen related receptor signaling pathway with the pleiotropic PPARgamma coactivator (PGC) from Tox21 10K library (AID 1224842); further: nearly all actives have a fitted effect of over 15% in size; further: potency means the concentration at half of the fitted maximal effect
# Outline: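 Luminescence from One-Glo (30 min, room temperature) measured after PGC/ERR cells had 18 h at 37 C with pinned compound (23 nL in DMSO). Cells had been seeded at 2,000 per well and pre-incubated 6 h.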
SMILES,Potency [1],Potency [2],Potency [3],Potency [4],Potency [5],Potency [6],outcome [7],Potency [8],Potency [9],Potency [10],Potency [11],Potency [12],Potency [13],Potency [14],Potency [15],Potency [16],Potency [17],Potency [18],"activity change, positive = activation [19]",Potency [20]
CN(C)CCCNCCCN,inactive,inactive,inactive,inactive,inactive,inactive,inactive,inactive,inactive,inactive,inactive,inactive,inactive,inactive,–,–,–,–,–,–
CC(C)CCCCCCOC(=O)c1ccc(C(=O)OCCCCCCC(C)C)c(C(=O)OCCCCCCC(C)C)c1,inactive,inactive,inactive,inactive,inactive,inactive,inactive,inactive,inactive,inactive,inactive,inactive,inactive,inactive,inactive,inactive,–,–,–,–
C=CC(=O)OCCOC(=O)CCC(=O)O,inactive,inactive,inactive,inactive,inactive,–,inactive,–,inactive,inactive,inactive,inactive,inactive,inactive,inactive,inactive,inactive,inactive,67.1% (active),–
CC1=CC(=O)/C(=C(/C)O)C(=O)O1,inactive,inactive,inactive,inactive,inactive,inactive,inactive,inactive,inactive,inactive,inactive,inactive,inactive,inactive,inactive,inactive,–,–,–,–
CC(C)(C)c1cc(CCC(=O)OCC(COC(=O)CCc2cc(C(C)(C)C)c(O)c(C(C)(C)C)c2)(COC(=O)CCc2cc(C(C)(C)C)c(O)c(C(C)(C)C)c2)COC(=O)CCc2cc(C(C)(C)C)c(O)c(C(C)(C)C)c2)cc(C(C)(C)C)c1O,inactive,inactive,inactive,inactive,inactive,inactive,inactive,inactive,inactive,inactive,inactive,inactive,inactive,inactive,inactive,inactive,–,–,–,–
CCCCOC(=O)/C=C\C(=O)OCCCC,inactive,inactive,inactive,inactive,–,inactive,inactive,–,inactive,inactive,inactive,–,inactive,inactive,inactive,inactive,inactive,inactive,-7.95%,inactive
O=CNc1ccccc1,inactive,inactive,inactive,inactive,–,inactive,inactive,inactive,inactive,inactive,inactive,inactive,inactive,inactive,–,inactive,inactive,inactive,-1.57%,inactive
CCOC(=O)C1=C(C)NC(C)=C(C(=O)OC)C1c1cccc([N+](=O)[O-])c1 (stereo not drawn),inactive,inactive,inactive,inactive,inactive,inactive,inactive,inactive,–,inactive,–,inactive,–,–,inactive,–,–,–,–,–
CCCCCCCCCCCCC(=O)O,inactive,inactive,inactive,inactive,inactive,inactive,inactive,inactive,inactive,inactive,inactive,inactive,inactive,inactive,–,inactive,–,–,–,–
c1ccc(CNCc2ccccc2)cc1,inactive,inactive,inactive,inactive,inactive,inactive,inactive,inactive,inactive,inactive,inactive,inactive,inactive,inactive,–,inactive,–,–,–,–
Cc1ncsc1CCO,inactive,inactive,inactive,inactive,inactive,inactive,inactive,inactive,inactive,inactive,inactive,inactive,inactive,inactive,–,inactive,–,–,–,–
Cc1cccc(OCCOc2cccc(C)c2)c1,inactive,inactive,29 µM (active),inactive,–,inactive,inactive,–,inactive,inactive,inactive,inactive,inactive,inactive,inactive,inactive,inactive,inactive,10.4%,inactive
CC(C)(C)c1cc(CO)cc(C(C)(C)C)c1O,inactive,inactive,24.8 µM (active),inactive,inactive,inactive,inactive,–,inactive,inactive,inactive,inactive,–,inactive,–,–,–,–,-33.2%,inactive
O=C(O)/C=C/c1cnc[nH]1,inactive,inactive,inactive,inactive,inactive,inactive,inactive,inactive,inactive,inactive,inactive,inactive,inactive,inactive,inactive,inactive,–,–,–,–
OCC1CC2CC1C1CCC(CO)C21 (stereo not drawn),inactive,inactive,inactive,inactive,–,–,–,inactive,inactive,inactive,inactive,inactive,inactive,inactive,–,inactive,inactive,inactive,-2.51%,inactive
N#Cc1c(F)cccc1F,inactive,inactive,inactive,inactive,inactive,inactive,inactive,inactive,inactive,inactive,inactive,inactive,inactive,inactive,inactive,inactive,–,–,–,–
Oc1ccc2c(c1)OCO2,inactive,inactive,inactive,inactive,inactive,inactive,inactive,inactive,inactive,inactive,inactive,inactive,inactive,inactive,–,inactive,–,–,–,–
Oc1ccc(Cc2ccccc2)cc1,inactive,inactive,56.6 µM (active),–,inactive,inactive,inactive,–,inactive,inactive,inactive,–,36 µM (active),inactive,–,36 µM (active),inactive,inactive,2.56%,–
Cc1cc(C)c(S(=O)(=O)O)cc1N=Nc1cc(S(=O)(=O)O)c2ccccc2c1O,61.1 µM (active),inactive,inactive,34.4 µM (active),inactive,inactive,inactive,–,inactive,inactive,inactive,inactive,–,inactive,–,–,–,–,–,–
CC(C(=O)O)c1ccc(-c2ccccc2)c(F)c1 (stereo not drawn),inactive,inactive,inactive,inactive,–,inactive,–,–,inactive,inactive,inactive,inactive,inactive,inactive,–,inactive,–,–,–,–
COc1ccc(C(C)=O)cc1,inactive,inactive,inactive,inactive,–,inactive,inactive,inactive,inactive,inactive,inactive,inactive,inactive,inactive,–,inactive,–,–,–,–
COCCO,inactive,inactive,inactive,inactive,–,inactive,inactive,inactive,inactive,inactive,inactive,inactive,inactive,inactive,inactive,inactive,–,–,–,–
CC(=O)/C(C)=C/C1C(C)=CCCC1(C)C (stereo not drawn),inactive,inactive,inactive,–,–,inactive,inactive,inactive,inactive,inactive,inactive,17.4 µM (active),inactive,inactive,inactive,inactive,inactive,inactive,5.66%,inactive
CCCCCOC(=O)c1ccc(O)cc1,inactive,inactive,55.1 µM (active),–,–,–,–,114 µM (active),inactive,inactive,inactive,49.6 µM (active),44.2 µM (active),inactive,inactive,44.2 µM (active),inactive,inactive,37.7% (active),27.6 µM (active)
CN1CCC(=C2c3ccccc3CCc3sccc32)CC1,inactive,inactive,inactive,–,–,16.9 µM (active),inactive,inactive,inactive,inactive,inactive,inactive,inactive,inactive,inactive,–,inactive,inactive,-9.84% [at 42.5 µM],inactive
N#Cc1cc2ccccc2c2ccccc12,inactive,inactive,27.4 µM (active),inactive,–,inactive,inactive,inactive,inactive,inactive,inactive,inactive,inactive,inactive,inactive,inactive,–,–,–,–
CCOC(=O)CC(=O)c1cc(F)c(Cl)nc1Cl,inactive,inactive,inactive,inactive,–,inactive,inactive,inactive,inactive,inactive,inactive,–,–,inactive,inactive,–,–,–,–,–
C=CC[N+]1([C@H]2C[C@H]3[C@@H]4CC[C@H]5C[C@H](OC(C)=O)[C@@H](N6CCCCC6)C[C@]5(C)[C@H]4CC[C@]3(C)[C@H]2OC(=O)CC)CCCCC1,inactive,inactive,inactive,–,inactive,inactive,inactive,–,inactive,inactive,inactive,inactive,inactive,inactive,inactive,inactive,–,inactive,-0.214% [at 42.5 µM],inactive
CC1=CCC(C(C)C)C=C1 (stereo not drawn),inactive,inactive,inactive,inactive,–,inactive,inactive,inactive,inactive,inactive,inactive,inactive,inactive,inactive,inactive,inactive,–,–,–,–
